Rows were chosen to be rich in hits. Some 2.2% of all compounds tested hit in one or more screens of this group.
BaF3 tox = parental Ba/F3 viability inhibition as JAK2V617F counter-screen; CellTiter-Glo ATP luminescence; inhibition, % at 5.6 µM; 1.1% of 220,000 active; AID 1486;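 active = inhibition above a per-campaign cutoff, the mean inhibition of all tested compounds plus 3 SD, cut at about 27% in these data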;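 note: 0% = DMSO wells and 100% = JAK Inhibitor I control wells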
APP transl inh = APP translation inhibition; SH-SY5Y APP 5'UTR-luciferase reporter, luminescence; inhibition, % at 2 µM; 0.82% of 190,000 active;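 active = inhibition above a set limit, derived from the sample mean plus 3 SD, cut at about 45% in these data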
aSyn 5UTR inh = MLPCN primary screen, SNCA 5' untranslated region | alpha-synuclein 5'UTR reporter, inhibitor activity | 0.82% of 300,000 active | inhibition, % (tested at 7.5 µM); in the data active = inhibition above about 60%;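 note: H4 neuroglioblastoma cells stably carrying SNCA 5'UTR luciferase fusion; 0% = DMSO wells and 100% = positive control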
Ba/F3 V617F tox = reduce viability of Ba/F3 cells dependent on JAK2V617F | Ba/F3 EpoR-JAK2V617F viability, ATP luminescence | inhibition, % at 5.6 µM | 1.1% of 220,000 active | AID 1446;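 active = inhibition above the campaign mean plus 3 SD over all tested compounds, cut at about 24% in these data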;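 note: cytokine-independent growth of Ba/F3 cells driven by EpoR plus mutant JAK2; 0% = DMSO-treated cells and 100% = JAK inhibitor I control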
KLF5 inhibitor = suppresses KLF5 promoter-driven expression | DLD-1 KLF5 promoter-luciferase reporter, luminescence | inhibition, % at 5 µM | 0.23% of 290,000 active | AID 1700;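 active = inhibition above a per-plate limit of that plate's mean compound inhibition plus 3 SD, cut at about 60% in these data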;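 note: 0% = DMSO wells and 100% = LY294002 at 200 µM; higher means less KLF5 promoter-driven luciferase light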
IEC-6 tox-1 = kills IEC-6 intestinal cells in KLF5 counter-screen | IEC-6 cytotoxicity, luminescence viability | inhibition, % at 5 µM | 0.78% of 290,000 active | AID 1825;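 note: 0% = plate median of test compound wells and 100% = cytotoxic reference compound wells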
BaF3 parental 2 = reduces parental Ba/F3 viability, JAK2V617F counter-screen; shares compounds with Ba/F3 V617F tox; CellTiter-Glo luminescence; cells kept alive by added IL-3; inhibition, % at 5.6 µM; 31% of 580 active; AID 1520;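 active = cell growth inhibition above the hit limit set in the earlier mutant JAK2 cell screen, cut at about 27% in these data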;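 note: plate controls were DMSO-treated cells for no effect and JAK Inhibitor I control wells for full effect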
JAK2V617F conf = Ba/F3 EpoR-JAK2V617F viability loss, confirmation; shares compounds with Ba/F3 V617F tox; CellTiter-Glo luminescence; inhibition, % at 5.6 µM; 66% of 580 active;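 active = mean inhibition above the hit cutoff derived in the earlier primary screen, cut at about 25% in these data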;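 note: 0% = DMSO-treated cells and 100% = JAK inhibitor I control wells; higher means lower luminescence from reduced cell ATP and viability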
KLF5 confirm = confirmation of KLF5 inhibitors; shares compounds with KLF5 inhibitor; DLD-1 KLF5 promoter firefly luciferase reporter, luminescence; inhibition, % at 4 µM; 79% of 610 active;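 active = inhibition above a set limit taken from the earlier primary screen, cut at about 63% in these data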;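 note: 0% = DMSO wells and 100% = LY294002 at 200 µM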
IEC-6 tox-2 = rat IEC-6 cytotoxicity, KLF5 inhibitor counter-screen | shares compounds with KLF5 inhibitor | 56% of 610 active | AID 1905 | IEC-6 rat intestinal cells, viability luminescence | inhibition, % at 4 µM; in the data active = inhibition above about 23%;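 note: cells exposed to compounds for 48 hours before viability read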
IEC-6 cytotox cf = confirmation of cytotoxic compounds in rat IEC-6 intestinal epithelial cells; 63% of 1,900 active; IEC-6 rat intestinal epithelial viability, luminescence; shares compounds with IEC-6 tox-1; inhibition, % at 5 µM; AID 1907;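 note: 0% = vehicle and 100% = reference cytotoxic drug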
Numbers without * were called inactive; · = no result shown. Cut-off read from the data, not from the text of the source, unless noted: active = inhibition above about 22%; inactive = the rest.

SMILES	BaF3 tox	APP transl inh	aSyn 5UTR inh	Ba/F3 V617F tox	KLF5 inhibitor	IEC-6 tox-1	others
COCc1ccc(CN2CCCC(C(=O)c3sccc3C)C2)o1 (stereo not drawn)	3.7	10.4	18.1	0.8	-0.8	1.6
COc1c(/C=C2/C(=O)NC(=O)N(C)C2=O)c(CCN(C)C(=O)c2ccccc2)cc2c1OCO2	·	·	-3.0	·	-17.6	-5.7
O=C(Cc1ccccc1)OCCNC(=O)c1cccnc1	4.2	4.9	-3.5	1.7	-29.5	2.1
CCCCCn1c(=O)c(C(=O)NCc2ccncc2)c(O)c2ccccc21	2.4	15.5	65.3*	-1.9	-8.9	0.1
CCCCCCn1c(=O)c(C(=O)Nc2cnccn2)c(O)c2ccccc21	1.7	14.7	66.6*	1.1	2.5	4.2
CCCCCCCCCCCCCCCC[N+](C)(C)C	·	·	97.6*	·	·	·
CN(C)C(=O)Oc1ccc(OCc2nc3ccccc3[nH]2)cc1	22.8	-88.4	37.7	24.1*	-92.3	13.5	BaF3 parental 2=31.5*;JAK2V617F conf=33.8*
O=c1c2ccccc2nc(/C=C/c2ccc([N+](=O)[O-])o2)n1-c1ccc(O)cc1	2.6	80.3*	100.5*	3.3	-30.9	-3.8
CN1CCC(N(C)c2nc(-c3ccc([N+](=O)[O-])cc3)nc3ccccc23)CC1	20.9	4.9	75.1*	3.5	-5.8	15.7
N#CC(C#N)=C(N)c1cccnc1	16.4	-12.3	9.1	33.9*	-38.1	-7.7	BaF3 parental 2=-4.2;JAK2V617F conf=-2.2
O=C(Cn1cnc2ccccc2c1=O)NCCC(=O)N1CCC2(CC1)OCCO2	6.2	0.1	-18.6	-2.8	-29.2	-3.8
COP(=S)(OC)SCN1C(=O)c2ccccc2C1=O	-0.4	-14.3	19.2	-2.4	-39.2	-6.5
c1ccc2c(CNC3CCCCCC3)c[nH]c2c1	6.7	19.6	·	26.8*	-2.7	-0.4	BaF3 parental 2=-1.9;JAK2V617F conf=38.4*
CCCCCCn1c(=O)c(C(=O)Nc2ncccc2O)c(O)c2ccccc21	·	·	91.9*	·	44.8	1.2
CCOc1ccc(N2C(=O)/C(=C/c3ccco3)C(=O)NC2=S)cc1	·	·	22.6	·	-25.2	0.5
CC(C)CC(NC(=O)CCCNC(=O)CCC(=O)OC1O[C@H]2OC3(C)CC[C@H]4[C@H](C)CCC(C1C)C24OO3)C(=O)O (stereo partly drawn)	·	·	-2.4	·	81.7*	29.7*	KLF5 confirm=81.9*;IEC-6 tox-2=20.4;IEC-6 cytotox cf=22.9*
CCC1(C)CN(S(=O)(=O)OCC(Cl)(Cl)Cl)C(=O)N1 (stereo not drawn)	·	·	3.7	·	-18.8	-7.0
O=C(NC1(C(F)(F)F)Oc2ccc(Cl)cc2O1)N1CCC2(CC1)OCCO2 (stereo not drawn)	19.9	47.8*	-72.7	44.4*	-11.1	4.1
CCOc1ccc(N2C(=O)/C(=C\c3cccs3)C(=O)NC2=S)cc1	12.0	6.7	13.9	63.3*	-18.1	-7.9	BaF3 parental 2=-4.7;JAK2V617F conf=-4.7
COc1cccc(N=Nc2c(O)[nH]c(=S)[nH]c2=O)c1	-2.2	·	-5.5	4.8	-22.5	1.0
CN(C)C(=S)SSC(=S)N(C)C	-2.7	94.8*	-37.5	39.1*	22.4	101.7*	BaF3 parental 2=0.1;JAK2V617F conf=99.2*
CCCCN=C[C@]12CCC(O)CC1(O)CCC1[C@@H]2CC[C@]2(C)[C@H](C3C=CC(=O)O3)CCC12O (stereo partly drawn)	·	·	96.0*	·	105.7*	-2.7	KLF5 confirm=104.8*;IEC-6 tox-2=-1.3
C[n+]1c(-c2ccccc2)c2cc(N)ccc2c2ccc(N)cc21	·	·	52.0	·	107.6*	-1.2	KLF5 confirm=86.0*;IEC-6 tox-2=-9.2
C[C@]12CCC3C(CCC4=CC(O)CC[C@@]43/C=N/O)C1(O)CCC2C1=CC(=O)OC1 (stereo partly drawn)	·	·	113.0*	·	91.4*	0.7	KLF5 confirm=104.3*;IEC-6 tox-2=-9.7
O=C(Cn1cnc2ccccc2c1=O)NCC(=O)N1CCC2(CC1)OCCO2	37.2*	-4.8	-6.0	-0.3	-19.2	-0.2
SMILES	BaF3 tox	APP transl inh	aSyn 5UTR inh	Ba/F3 V617F tox	KLF5 inhibitor	IEC-6 tox-1	others
c1ccc2c(CN3CCCCCC3)c[nH]c2c1	26.2	-20.4	-41.0	62.1*	-26.9	0.6	BaF3 parental 2=11.0;JAK2V617F conf=75.7*
O=c1c2ccccc2nc(/C=C/c2ccc(F)cc2)n1-c1ccccn1	-0.4	·	0.2	-2.4	1.1	0.6
CC1NCCC2(O)CCCCC12 (stereo not drawn)	3.5	1.6	-17.8	-1.3	-0.3	-2.5
CNCCc1c[nH]c2ccccc12	3.9	1.8	-19.2	-0.8	-21.5	5.2
CC1C(OC(=O)CCC(=O)NC(C)(C)CO)O[C@H]2OC3(C)CC[C@H]4[C@H](C)CCC1C24OO3 (stereo partly drawn)	·	·	3.5	·	82.3*	32.9*	KLF5 confirm=85.3*;IEC-6 tox-2=22.8*;IEC-6 cytotox cf=11.3
CC(=NCc1ccc(F)cc1)c1c(O)n(C)c(=O)n(C)c1=O	30.9*	11.2	39.1	35.4*	43.3	6.8
CC(C)CN1CCN(Cc2c(F)cccc2Cl)CC1CCO (stereo not drawn)	3.8	12.0	-0.2	-3.6	-14.9	-4.8
COc1ccc(C(O)C(C)NC(C)C(O)c2ccc(OC)cc2)cc1 (stereo not drawn)	·	·	13.3	·	·	·
C[C@H]1[C@H](OC(=O)CCC(=O)NCc2ccc(C(=O)O)cc2)O[C@@H]2O[C@@]3(C)CC[C@H]4[C@H](C)CC[C@@H]1C24OO3	·	·	-0.3	·	79.7*	23.6*	KLF5 confirm=84.2*;IEC-6 tox-2=25.6*;IEC-6 cytotox cf=21.1
Nc1ccc2ccc3cccc[n+]3c2c1	·	·	2.2	·	-15.6	-3.7
CC(C)N1C(=O)NC(=O)C2(Cc3cc([N+](=O)[O-])ccc3N(C)C2c2ccccc2)C1=O (stereo not drawn)	3.8	-1.4	-11.0	-3.7	0.0	-2.6
O=C(c1ccccc1F)c1cn(CC(=O)N2CCOCC2)c2ccccc12	12.3	-6.3	17.0	0.2	-21.7	3.1
CCCCn1c(O)c(C(C)=Nc2c(C)n(C)n(-c3ccccc3)c2=O)c(=O)[nH]c1=O	0.6	-3.4	1.6	-1.0	10.7	-3.6
CCCCCn1c(=O)c(C(=O)Nc2ccccn2)c(O)c2ccccc21	·	·	65.4*	·	-33.5	-1.2
S=P(Nn1cnnc1)(c1ccc(Br)cc1)c1ccc(Br)cc1	7.0	-9.7	2.4	-0.9	-25.0	-2.9
CC1CN(C)C(C)(C)CC1(O)c1ccccc1 (stereo not drawn)	3.4	·	1.5	1.8	-44.6	-3.7
O=C1NC(=O)N(CCC2=CCCCC2)C(=O)/C1=C/c1cccs1	0.3	·	-19.7	-3.0	-2.8	-6.8
COc1ccc(C[C@H]2NC[C@H](O)[C@H]2OC(C)=O)cc1	·	·	112.3*	·	·	·

Assay outcomes as filed in PubChem BioAssay.
